{"source": "PubChem BioAssay (Tox21)", "note": "Inconclusive results are not listed. Values without a mark were called inactive. Calls of active or inactive are those of the source. Calls follow the shape of the full dose curve. % is scaled to controls: 0 for no effect and ±100 for the full control effect; potency is read from the fitted curve at half-maximal effect."}
{"assay": "qHTS assay to identify small molecule agonists of the hypoxia (HIF-1) signaling pathway - cell viability counter screen (AID 1224844); also: nearly all actives have a fitted effect of over 50% in size", "details": "HRE-bla ME-180 viability, CellTiter-Glo luminescence, 17 h; series mostly up to 76.8 µM; activity change, negative = cytotoxicity: at the top concentration", "text": "National Center for Advancing Translational Sciences [NCATS]\nNIH Chemical Genomics Center [NCGC]\nU.S. Environmental Protection Agency [EPA]\nNational Institutes of Environmental Health Sciences [NIEHS]\nNational Toxicology Program [NTP]\nU.S. Food and Drug Administration [FDA]\nHypoxia-inducible factor-1 (HIF-1) is the major hypoxia-regulated transcription factor that controls cellular responses to low oxygen concentration. HIF-1 is composed of two subunits: hypoxia responsive HIF-1-alpha and constitutively expressed HIF-1-beta, which is also known as aryl hydrocarbon receptor nuclear translocator. During hypoxic conditions, HIF-1-alpha heterodimerizes with HIF-1-beta and translocates into the nucleus where the HIF-1 complex binds to the hypoxia-response element (HRE) and activates expression of target genes such as VEGF (vascular endothelial growth factor). The HIF-1 pathway is essential to normal growth and development, and is involved in the pathophysiology of cancer, inflammation, and ischemia.\nUsing a beta-lactamase reporter-gene under control of the hypoxia response element, a cell-based assay [CellSensor(TM) HRE-bla ME-180 from Life Technologies, Carlsbad, CA] was used to measure hypoxia-induced signaling. Tox21 10K library compounds were measured for their ability to induce the reporter gene activity. The cytotoxicity of the Tox21 compound library against HRE-bla ME-180 cell line was tested in parallel by measuring cell viability using CellTiter-Glo assay (Promega, Madison, WI) in the same assay wells.\nTox21 Assay Protocol Summary:\nHRE-bla ME-180 cells were dispensed at 2,000 cells per well in 6 uL of assay medium containing 0.5% dialyzed FBS into black wall/clear-bottom 1536-well plates using a Multidrop Combi (Thermo Scientific, Waltham, MA) dispenser. After the assay plates were incubated at 37C and 5% CO2 for 5 hrs, 23 nL of compounds dissolved in DMSO, positive controls or DMSO only was transferred to each well of the assay plate using a Pintool station (Kalypsys, San Diego, CA). The assay plates were incubated at 37C and 5% CO2 for 17 hrs. One uL of LiveBLAzerTM B/G FRET substrate (CCF4-AM) (Life Technologies) was added to each well using a Flying Reagent Dispenser (FRD, Aurora Discovery, San Diego, CA). After 2 hr incubation at room temperature, fluorescence intensity (405 nm excitation, 460 nm and 530 nm emissions) was measured using an Envision plate reader (PerkinElmer, Shelton, CT). For cytotoxicity, 4 ul/well of CellTiter-Glo reagent was added into the assay plates using an FRD. After 30 min incubation at room temperature, the luminescence intensity was measured using a ViewLux plate reader (PerkinElmer)."}
{"smiles": "O=C(Nc1ccccc1)Nc1cnns1", "activity change, negative = cytotoxicity": "13.5%"}
{"smiles": "CCBr", "activity change, negative = cytotoxicity": "-0.0395%"}
{"smiles": "ClC=C(Cl)Cl", "activity change, negative = cytotoxicity": "-1.87%"}
{"smiles": "COP(=S)(OC)Oc1cc(Cl)c(I)cc1Cl", "activity change, negative = cytotoxicity": "-12.6%"}
{"smiles": "COC(=O)C(C)N(C(=O)Cc1ccccc1)c1c(C)cccc1C", "note": "(stereo not given)", "activity change, negative = cytotoxicity": "-12.3%"}
{"smiles": "CC1CC(CC2CCC(N)C(C)C2)CCC1N", "note": "(stereo not given)", "activity change, negative = cytotoxicity": "3.48%"}
{"smiles": "CCCCCCC#N", "activity change, negative = cytotoxicity": "-1.31%"}
{"smiles": "CC(=O)CCC(C)=O", "activity change, negative = cytotoxicity": "7.49%"}
{"smiles": "CC(=O)C(C)(C)C", "activity change, negative = cytotoxicity": "1.05%"}
{"smiles": "c1ccc(CN2CCNCC2)cc1", "activity change, negative = cytotoxicity": "5.85% [at 200 µM]"}
{"smiles": "O=C1CN=C(c2ccccc2)c2cc(Cl)ccc2N1CC1CC1", "activity change, negative = cytotoxicity": "-14.9%"}
{"smiles": "CC(C)=CCOc1c2occc2cc2ccc(=O)oc12", "activity change, negative = cytotoxicity": "-2.02% [at 35.3 µM]"}
{"smiles": "CC(C)O.CC(C)O.OCCN(CCO)CCO.OCCN(CCO)CCO.[Ti]", "activity change, negative = cytotoxicity": "0.891%"}
{"smiles": "CC(O)(CS(=O)(=O)c1ccc(F)cc1)C(=O)Nc1ccc(C#N)c(C(F)(F)F)c1", "note": "(stereo not given)", "activity change, negative = cytotoxicity": "-16.1% [at 35.3 µM]"}
{"smiles": "COC(=O)c1cncn1C(C)c1ccccc1", "note": "(stereo not given)", "activity change, negative = cytotoxicity": "1.71% [at 35.3 µM]"}
{"smiles": "NC(=O)C(Cl)(Cl)Cl", "activity change, negative = cytotoxicity": "-2.93%"}
{"smiles": "O=C1C(=O)c2cccc3cccc1c23", "activity change, negative = cytotoxicity": "-11.4%"}
{"smiles": "Clc1cc(C(Cl)(Cl)Cl)cnc1Cl", "activity change, negative = cytotoxicity": "-3.24%"}
{"smiles": "CCOP(O)OCC", "activity change, negative = cytotoxicity": "0.776%"}
{"smiles": "CCOC(=O)COc1cc(-c2nn(C)c(OC(F)F)c2Cl)c(F)cc1Cl", "activity change, negative = cytotoxicity": "1.38%"}
{"smiles": "C/C(=C\\c1ccccc1)[N+](=O)[O-]", "Potency": "38.9 µM (active)"}
{"smiles": "COC(C)(C)CCC[C@H](C)C/C=C/C(C)=C/C(=O)OC(C)C", "activity change, negative = cytotoxicity": "-6.38%"}
{"smiles": "CC1Sc2c(C(=O)O)c(=O)c3cc(F)c(N4CCNCC4)cc3n21", "note": "(stereo not given)", "activity change, negative = cytotoxicity": "-0.827% [at 35.3 µM]"}
{"smiles": "OCCCBr", "activity change, negative = cytotoxicity": "-0.488%"}
{"smiles": "CCOP(=O)(OCC)Oc1ccc([N+](=O)[O-])cc1", "Potency": "inactive"}
{"smiles": "CCOP(=S)(OCC)SCSCC", "activity change, negative = cytotoxicity": "3.09%"}
{"smiles": "IC(I)=C(I)I", "Potency": "11 µM (active)"}
{"smiles": "C=CCC1([C@H](C)CCC)C(=O)NC(=O)NC1=O", "activity change, negative = cytotoxicity": "-0.453%"}
{"smiles": "C[C@@H]1CC[C@H]2[C@@H](C)C(=O)O[C@@H]3O[C@@]4(C)CC[C@@H]1[C@]32OO4", "activity change, negative = cytotoxicity": "-1.89% [at 35.3 µM]"}
{"smiles": "CCOP(=S)(OCC)SCn1nnc2ccccc2c1=O", "activity change, negative = cytotoxicity": "0.754%"}
{"smiles": "c1ccoc1", "activity change, negative = cytotoxicity": "-12%"}
{"smiles": "CC(C)(C)c1cc([N+](=O)[O-])cc([N+](=O)[O-])c1O", "activity change, negative = cytotoxicity": "35.2%"}
{"smiles": "O=C(O)CC(Cl)C(=O)O", "note": "(stereo not given)", "activity change, negative = cytotoxicity": "-4.72%"}
{"smiles": "Cn1cc[n+](C)c1", "note": "(tested in a mixture with another compound)", "activity change, negative = cytotoxicity": "0.288%"}
{"smiles": "O=Cc1ccc2c(c1)OCO2", "activity change, negative = cytotoxicity": "-1.61%"}
{"smiles": "Brc1ccccc1", "activity change, negative = cytotoxicity": "0.338%"}
{"smiles": "C=CC(=O)OCC(C)C", "activity change, negative = cytotoxicity": "4.45%"}
{"smiles": "COc1cc(CC(C)N)cc2c1OCO2", "note": "(stereo not given)", "activity change, negative = cytotoxicity": "0.755%"}
{"smiles": "CC/C(=N\\OC/C=C/Cl)C1=C(O)CC(C2CCOCC2)CC1=O", "note": "(stereo not given)", "activity change, negative = cytotoxicity": "7.98%"}
{"smiles": "CN(C)c1ccc(N(C)C)cc1", "activity change, negative = cytotoxicity": "-4.76%"}
